In PubChem BioAssay AID1711 (National Center for Advancing Translational Sciences (NCATS), 2009):
Records with an inconclusive call do not appear. Active and inactive are the calls of the source. The call rests on the fitted dose curve; in most records, active means well fitted curve in the direction sought with a large enough effect; inconclusive means small, poorly fitted or top-dose-only effect, or another doubt; inactive means no such curve, though single readings can be large or run the other way.

Each compound was assayed against Caspase-1 (Homo sapiens) (UniProt P29466) (assay: Concentration-Response Counterscreen for Tau: Redox Active Inhibitors of Caspase-1). Conditions: purified caspase-1, Ac-WEHD-AFC fluorescence kinetic; series mostly up to 40.6 µM; activity change, negative = inhibition: at the top concentration.
Sequence of Caspase-1 (Homo sapiens) (P29466 whole entry, looked up): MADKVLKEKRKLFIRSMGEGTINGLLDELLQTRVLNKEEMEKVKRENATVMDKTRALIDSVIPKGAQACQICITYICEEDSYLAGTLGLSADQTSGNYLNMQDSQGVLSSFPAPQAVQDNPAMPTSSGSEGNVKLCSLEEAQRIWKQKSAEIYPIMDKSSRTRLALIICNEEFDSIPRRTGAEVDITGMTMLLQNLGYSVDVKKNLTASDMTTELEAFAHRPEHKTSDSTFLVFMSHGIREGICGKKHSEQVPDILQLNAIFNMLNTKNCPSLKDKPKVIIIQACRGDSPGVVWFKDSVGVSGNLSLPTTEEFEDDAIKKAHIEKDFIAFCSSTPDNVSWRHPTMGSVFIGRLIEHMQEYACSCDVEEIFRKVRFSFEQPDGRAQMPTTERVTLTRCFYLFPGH
Text: NIH Molecular Libraries Probe Production Network [MLPCN] NIH Chemical Genomics Center [NCGC] MLPCN Grant: X01 MH083262-01 Assay Provider: Carlo Ballatore, University of Pennsylvania NCGC Assay Overview: The microtubule-associated protein tau is an abundant protein in the axons of neurons that stabilizes microtubules. With its ability to modulate microtubule dynamics, tau contributes directly or indirectly, to key structural and regulatory cellular functions. Particularly important is the influence tau exerts on axonal transport, which allows signaling molecules, trophic factors and other essential cellular constituents to travel along the axons. Under pathological conditions, tau becomes sequestered into insoluble aggregates called neurofibrillary tangles. This phenomenon is believed to have pathological consequences by promoting axonal transport deficits that ultimately lead to synaptic dysfunction and neuronal loss. To examine the selectivity of tau fibrillization inhibitors, compounds were tested in an in vitro assay for caspase-1 activity. This assay is a counterscreen for tau fibrillization inhibitors to identify non-specific oxidizing agents; an active site cysteine in caspase-1 must remain in a reduced state and the enzyme is inactivated by oxidative compounds. Caspase-1 activity was monitored using a profluorescent substrate that upon enzymatic cleavage yields a fluorescent probe that is detectable at 405 nm excitation and 525 nm emission. Scheer, J. M., Wells, J. A., and Romanowski, M. J. (2005) Protein Expression and Purification 41, 148-153.
NCGC Assay Protocol Summary: Caspase-1, kindly provided by Dr. James Wells (University of California, San Francisco), was purified and assayed at 100 nM in buffer containing 50 mM HEPES pH 7.5, 50 mM KCl, 200 mM NaCl, and 0.1% CHAPS. Caspase-1 was dispensed at 3 uL/well into black solid 1536-well plates and incubated 5 min with various concentrations of test compound, with subsequent addition of 1 ul/well Ac-WEHD-AFC substrate (20 uM final concentration). Within 1 minute of substrate addition, fluorescence intensity (405 nm excitation and 525 nm emission) was measured on a ViewLux (PerkinElmer) every 30 s for 10 min. The first 3 minutes of fluorescence values were linear and used to calculate the slope of substrate conversion as a measure of enzyme activity.
In the case of Nc1scc2c(CO)nn(-c3ccccc3)c(=O)c12, the “activity change, negative = inhibition” value is reported as -19.2% (inactive).
In the case of COc1ncc(-c2ccccc2)cc1N, the Potency is reported as 15.8 µM (active).
In the case of CCOC(=O)c1nn(-c2ccccc2)c(=O)c2c(N)sc(C)c12, the “activity change, negative = inhibition” value is reported as -9.73% (inactive).
In the case of CCOC(=O)c1nn(-c2ccc(OC)cc2)c(=O)c2c(N)scc12, the Potency is reported as “inactive”.
With CCOC(=O)c1ccc(-n2nc(C(=O)OCC)c3csc(N)c3c2=O)cc1 the “activity change, negative = inhibition” value was -20.3% (inactive).
For CCOC(=O)c1nn(-c2ccccc2)c(=O)c2c(NC(=O)c3ccccc3)scc12, the “activity change, negative = inhibition” value was -8.05% (inactive).
Nc1scc2c(C(=O)N3CCOCC3)nn(-c3ccccc3)c(=O)c12 was tested, and the “activity change, negative = inhibition” value was -10% (inactive).
With CCOC(=O)c1nn(-c2cccc(C(F)(F)F)c2)c(=O)c2c(N)scc12 the “activity change, negative = inhibition” value was -16.5% (inactive).
For CCOC(=O)c1nn(-c2ccc(C)cc2)c(=O)c2c(N)scc12, the “activity change, negative = inhibition” value was -3.58% (inactive).
With CCOC(=O)c1nn(-c2ccccc2)c(=O)c2c(NC(C)=O)scc12 the “activity change, negative = inhibition” value was -13.9% (inactive).
With CCOC(=O)c1nn(-c2ccc(F)cc2)c(=O)c2c(N)scc12 the “activity change, negative = inhibition” value was -19.8% (inactive).
For CC(=O)Nc1sc(C)c2cnn(-c3ccccc3)c(=O)c12, the “activity change, negative = inhibition” value was -3.22% (inactive).
For Nc1cc(-c2ccccc2)c[nH]c1=O, the Potency was 7.94 µM (active).
With CCOC(=O)c1nn(-c2ccccc2F)c(=O)c2c(N)scc12 the “activity change, negative = inhibition” value was 7.77% (inactive).
In the case of Nc1scc2c(C(=O)O)nn(-c3ccccc3)c(=O)c12, the “activity change, negative = inhibition” value is reported as -14.5% (inactive).
In the case of CCOC(=O)c1nn(-c2ccccc2)c(=O)c2c(N)scc12, the “activity change, negative = inhibition” value is reported as -11% (inactive).
For Nc1nn(-c2ccccc2)c(=O)c2c(N)scc12, the “activity change, negative = inhibition” value was -11.3% (inactive).
For CCOC(=O)c1nn(-c2ccc(C)c(C)c2)c(=O)c2c(N)scc12, the “activity change, negative = inhibition” value was 1.88% (inactive).
For CCOC(=O)c1nn(-c2ccc(Cl)c(Cl)c2)c(=O)c2c(N)scc12, the “activity change, negative = inhibition” value was -2.84% (inactive).
